In PubChem BioAssay (NCATS):
Where “and” joins values, the source holds several entries; their conditions need not be identical. Equal values may be shown once. Inconclusive results are not listed. Entries that show only a call come without a potency. A structure can be active in one record and inactive in another. Calls of active or inactive are those of the source. Calls come from the whole dose curve; as a rule, active = well fitted curve in the direction sought with a large enough effect; inconclusive = small, poorly fitted or top-dose-only effect, or another doubt; inactive = no such curve, though single readings can be large; an effect the other way counts as inactive or inconclusive.

Molecular target: Rap guanine nucleotide exchange factor 3 (Homo sapiens) (UniProt O95398)
Sequence (O95398 whole entry, looked up): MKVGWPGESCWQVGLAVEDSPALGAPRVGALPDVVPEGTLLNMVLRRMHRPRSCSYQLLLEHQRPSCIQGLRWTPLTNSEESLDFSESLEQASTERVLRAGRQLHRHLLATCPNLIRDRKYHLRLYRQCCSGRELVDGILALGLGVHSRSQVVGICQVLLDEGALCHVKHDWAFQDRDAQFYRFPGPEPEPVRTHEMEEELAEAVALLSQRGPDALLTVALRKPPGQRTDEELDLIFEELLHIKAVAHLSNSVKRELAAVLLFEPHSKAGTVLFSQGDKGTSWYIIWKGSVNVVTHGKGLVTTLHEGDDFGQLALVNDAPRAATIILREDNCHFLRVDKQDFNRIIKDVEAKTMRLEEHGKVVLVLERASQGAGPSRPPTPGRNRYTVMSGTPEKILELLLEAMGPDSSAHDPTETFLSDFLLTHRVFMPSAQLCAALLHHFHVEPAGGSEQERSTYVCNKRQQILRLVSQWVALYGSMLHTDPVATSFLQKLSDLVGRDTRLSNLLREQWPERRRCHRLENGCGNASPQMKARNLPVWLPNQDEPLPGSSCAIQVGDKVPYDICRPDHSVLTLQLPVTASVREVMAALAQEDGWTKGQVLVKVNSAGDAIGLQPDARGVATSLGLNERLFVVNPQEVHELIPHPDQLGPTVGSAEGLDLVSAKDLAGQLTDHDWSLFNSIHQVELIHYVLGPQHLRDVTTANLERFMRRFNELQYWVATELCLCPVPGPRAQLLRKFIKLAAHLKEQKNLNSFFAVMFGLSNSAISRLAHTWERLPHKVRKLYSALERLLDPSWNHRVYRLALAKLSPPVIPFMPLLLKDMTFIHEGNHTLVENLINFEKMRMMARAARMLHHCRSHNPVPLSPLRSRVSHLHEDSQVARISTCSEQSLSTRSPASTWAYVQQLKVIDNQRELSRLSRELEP
Assay: Confirmatory qHTS for antagonist of cAMP-regulated guanine nucleotide exchange factor 3 (EPAC1) (AID 1645880); note: nearly all actives have a fitted effect of over 55% in size; note: potency is the fitted concentration of half-maximal effect
Conditions: EPAC1 Rap1B-BODIPY-GDP exchange, fluorescence; series mostly up to 115 µM
Method in brief: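 Nucleotide exchange uses 100 nM EPAC1, 250 nM RAP1B-BODIPY-GDP and 50 uM GDP, with compounds in a concentration-titration series. After 5 min at room temperature, fluorescence (480 nm ex/540 nm em) is read every 5 min for 30 min. Data are normalized to control ATA and DMSO.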

SMILES | Potency
CC(=O)Oc1ccc(C(c2ccc(OC(C)=O)cc2)c2ccccn2)cc1 | inactive
C/C=C(/C(=C/C)c1ccc(O)cc1)c1ccc(O)cc1 | inactive
O=C(Nc1ccc(Oc2ccc(Cl)cc2)c(Cl)c1)c1cc(I)cc(I)c1O | 30.1 µM (active)
C[n+]1c2cc(N)ccc2cc2ccc(N)cc21 (tested in a mixture with another compound) | inactive
c1ccc(-c2ccc(C(c3ccccc3)n3ccnc3)cc2)cc1 (stereo unspecified) | inactive

Molecular target: Rap guanine nucleotide exchange factor 3 (Homo sapiens) (UniProt O95398)
Assay: Confirmatory qHTS for agonist of cAMP-regulated guanine nucleotide exchange factor 3 (EPAC1) (AID 1645881);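 note: EPAC1 catalysed release of BODIPY-GDP from Rap1B seen as fluorescence loss; nearly all actives have a fitted effect of over 75% in size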
Conditions: EPAC1 Rap1B BODIPY-GDP exchange fluorescence, 100% = cAMP control response; series mostly up to 154 µM

SMILES | outcome
CC(=O)Oc1ccc(C(c2ccc(OC(C)=O)cc2)c2ccccn2)cc1 | inactive
C/C=C(/C(=C/C)c1ccc(O)cc1)c1ccc(O)cc1 | inactive
O=C(Nc1ccc(Oc2ccc(Cl)cc2)c(Cl)c1)c1cc(I)cc(I)c1O | inactive
c1ccc(-c2ccc(C(c3ccccc3)n3ccnc3)cc2)cc1 (stereo unspecified) | inactive

Molecular target: Rap guanine nucleotide exchange factor 4 (Homo sapiens) (UniProt Q8WZA2)
Sequence (Q8WZA2 whole entry, looked up): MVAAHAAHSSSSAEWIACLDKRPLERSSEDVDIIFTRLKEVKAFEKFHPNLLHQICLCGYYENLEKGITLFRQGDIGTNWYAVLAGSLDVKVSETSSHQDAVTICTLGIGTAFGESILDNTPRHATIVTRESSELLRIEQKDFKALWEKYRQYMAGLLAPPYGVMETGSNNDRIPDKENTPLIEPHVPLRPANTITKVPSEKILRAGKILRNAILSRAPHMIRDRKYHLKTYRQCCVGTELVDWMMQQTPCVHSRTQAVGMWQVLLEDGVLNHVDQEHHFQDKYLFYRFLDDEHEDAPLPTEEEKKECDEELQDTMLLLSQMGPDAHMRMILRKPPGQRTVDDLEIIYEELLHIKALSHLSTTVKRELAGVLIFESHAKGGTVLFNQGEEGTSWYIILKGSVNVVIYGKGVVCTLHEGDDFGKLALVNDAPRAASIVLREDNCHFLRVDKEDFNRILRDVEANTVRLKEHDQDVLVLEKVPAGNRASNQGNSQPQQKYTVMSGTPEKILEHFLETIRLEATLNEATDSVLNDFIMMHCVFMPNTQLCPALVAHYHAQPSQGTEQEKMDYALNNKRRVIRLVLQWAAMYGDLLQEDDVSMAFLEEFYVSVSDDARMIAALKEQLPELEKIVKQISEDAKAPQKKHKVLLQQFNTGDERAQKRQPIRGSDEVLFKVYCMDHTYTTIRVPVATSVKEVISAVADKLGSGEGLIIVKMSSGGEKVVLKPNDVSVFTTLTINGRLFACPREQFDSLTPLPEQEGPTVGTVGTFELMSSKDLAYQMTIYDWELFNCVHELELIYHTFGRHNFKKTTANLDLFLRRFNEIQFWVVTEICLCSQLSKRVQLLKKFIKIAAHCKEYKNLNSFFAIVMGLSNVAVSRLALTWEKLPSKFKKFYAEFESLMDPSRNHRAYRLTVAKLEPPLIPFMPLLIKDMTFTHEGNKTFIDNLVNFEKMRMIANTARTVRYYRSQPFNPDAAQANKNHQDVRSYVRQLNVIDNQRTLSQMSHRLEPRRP
Assay: Confirmatory qHTS for agonist of cAMP-regulated guanine nucleotide exchange factor 4 (EPAC2) (AID 1645884);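 note: nucleotide exchange releases bodipy-GDP from Rap1 and this lowers its fluorescence; nearly all actives have a fitted effect of over 65% in size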
Conditions: EPAC2 GEF activity, Rap1B-BODIPY-GDP fluorescence; series mostly up to 154 µM

SMILES | Potency
CC(=O)Oc1ccc(C(c2ccc(OC(C)=O)cc2)c2ccccn2)cc1 | inactive
C/C=C(/C(=C/C)c1ccc(O)cc1)c1ccc(O)cc1 | inactive
O=C(Nc1ccc(Oc2ccc(Cl)cc2)c(Cl)c1)c1cc(I)cc(I)c1O | inactive
c1ccc(-c2ccc(C(c3ccccc3)n3ccnc3)cc2)cc1 (stereo unspecified) | inactive

Molecular target: Rap guanine nucleotide exchange factor 4 (Homo sapiens) (UniProt Q8WZA2)
Assay: Confirmatory qHTS for antagonist of cAMP-regulated guanine nucleotide exchange factor 4 (EPAC2) (AID 1645885); note: nearly all actives have a fitted effect of over 25% in size; note: potency is the fitted concentration of half-maximal effect
Conditions: EPAC2 Rap1B-BODIPY-GDP exchange fluorescence, biochemical; series mostly up to 114 µM

SMILES | Potency | activity change, negative = inhibition
CC(=O)Oc1ccc(C(c2ccc(OC(C)=O)cc2)c2ccccn2)cc1 | inactive and 44.1 µM (active) | 
C/C=C(/C(=C/C)c1ccc(O)cc1)c1ccc(O)cc1 | 22.1 µM (active) | -2.47% [at 12.7 µM] (inactive)
C[n+]1c2cc(N)ccc2cc2ccc(N)cc21 (tested in a mixture with another compound) | inactive | 
c1ccc(-c2ccc(C(c3ccccc3)n3ccnc3)cc2)cc1 (stereo unspecified) | 13.9 µM (active) and inactive | 

Molecular target: Rap guanine nucleotide exchange factor 3 (Homo sapiens) (UniProt O95398)
Assay: Counterscreen qHTS for antagonist of cAMP-regulated guanine nucleotide exchange factor 3 (EPAC1) (AID 1645888);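 note: fluorescence loss as bound BODIPY-GDP is released from Rap1B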
Conditions: Rap1B-BODIPY-GDP nucleotide exchange, fluorescence; series mostly up to 154 µM
Method in brief: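 Measured: fluorescence of BODIPY-GDP bound to Rap1B, which falls as exchange proceeds. Conditions include 50 uM competing GDP, 5 and 30 min reads, and a later cAMP challenge for antagonist detection.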

SMILES | activity change, negative = inhibition | outcome
C/C=C(/C(=C/C)c1ccc(O)cc1)c1ccc(O)cc1 | -9.27% [at 30.8 µM] (inactive) | 
O=C(Nc1ccc(Oc2ccc(Cl)cc2)c(Cl)c1)c1cc(I)cc(I)c1O |  | inactive
c1ccc(-c2ccc(C(c3ccccc3)n3ccnc3)cc2)cc1 (stereo unspecified) |  | inactive
